Reference: PubChem BioAssay
The source made the active and inactive calls.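 Rule for the calls, unless noted: active = mean inhibition above 46.68%, the untreated control wells mean plus 3 SD; inactive = the rest.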

Experiments:
[1] = molecular target: Nuclear receptor coactivator 3 (Homo sapiens) (UniProt Q9Y6Q9); assay: SRC3 coactivator transcriptional activity inhibitors, confirmation, cell-based, luminescence, quadruplicate (AID 588792;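 active = mean inhibition over 43.08%, the solvent-only control mean plus 3 SD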;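 note: 0% = DMSO treated cells and 100% = gossypol at 36 µM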); details: HEK293 GAL4-SRC3 luciferase reporter, at 3.6 µM, hits give high values
[2] = test system: transactivating tegument protein VP16 (Human herpesvirus 1), Gal4-VP16 luciferase reporter; assay: VP16 transactivation inhibitors, counter-screen for SRC3 inhibitor project, cell-based, luminescence, high throughput (AID 588794; in the data active = inhibition above about 30%); details: mammalian cells, VP16-driven luciferase reporter luminescence; at 3.6 µM; hits give high values
[3] = molecular target: Nuclear receptor coactivator 1 (Homo sapiens) (UniProt Q15788); assay: SRC1 coactivator transcriptional activity inhibitors, confirmation, cell-based, luminescence, quadruplicate (AID 588820); details: HEK293 GAL4-SRC1 luciferase reporter, at 3.6 µM, hits give high values;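 note: 0% = DMSO wells and 100% = gossypol 36 µM treated wells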
[4] = VP16 transactivation inhibitors, counter-screen for SRC1 inhibitor project, cell-based, luminescence, high throughput (AID 588824; in the data active = inhibition above about 25%); details: cell-based VP16 transactivation luciferase luminescence; at 3.6 µM; hits give high values
[5] = StAR promoter reporter inhibitors, counter-screen for LRH-1 inverse agonist project, cell-based, luminescence, high throughput (AID 651611; in the data active = inhibition above about 28%); details: StAR promoter luciferase reporter counterscreen, at 3.6 µM, hits give high values
[6] = molecular target: Nuclear receptor subfamily 5 group A member 2 (Homo sapiens) (UniProt O00482); assay: LRH-1 (NR5A2) inverse agonists, retest, confirmation, cell-based, luminescence (AID 651613; in the data active = inhibition above about 42%;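 note: HEK293T cells co-transfected with LRH-1 and StAR promoter luciferase reporter; 0% = vehicle wells and 100% = parental cells lacking receptor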); details: cell-based LRH-1 luciferase reporter, inverse agonism; at 3.6 µM; hits give high values
[7] = molecular target: Steroidogenic factor 1 (Homo sapiens) (UniProt Q13285); assay: SF1 (NR5A1) inverse agonists, counter-screen for LRH-1 inverse agonist project, cell-based, luminescence, high throughput (AID 651614; in the data active = inhibition above about 44%;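 note: cells cotransfected with StAR promoter reporter and SF1 expression vector; 0% = vehicle on cells with receptor and 100% = vehicle on cells lacking receptor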); details: cell-based SF1 luciferase reporter, at 3.6 µM, hits give high values
[8] = VP16 transactivation reporter inhibitors, counter-screen for LRH-1 inverse agonist project, cell-based, luminescence, high throughput (AID 651615; in the data active = inhibition above about 33%); details: Gal4-VP16 luciferase reporter cells, at 3.6 µM, hits give high values
[9] = test system: transactivating tegument protein VP16 (Human herpesvirus 1); assay: VP16 transactivation reporter inhibitors, counter-screen for SRC2 inhibitor project, cell-based, luminescence, single concentration (AID 652007; in the data active = inhibition above about 36%); details: cell-based VP16 transactivation luciferase reporter, at 8.9 µM, hits give high values
[10] = molecular target: Nuclear receptor coactivator 2 (Homo sapiens) (UniProt Q15596); assay: SRC2 coactivator transcriptional activity inhibitors, confirmation, cell-based, luminescence, HEK293, triplicate (AID 652008;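 active = mean inhibition above 46.5%, the solvent-only control mean plus 3 SD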;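 note: 0% = DMSO-treated cells and 100% = Gossypol at 36 µM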); details: HEK293 GAL4-SRC2 luciferase reporter, at 8.9 µM, hits give high values

Measured: inhibition

Nuclear receptor coactivator 1 (Homo sapiens), sequence (Q15788 whole entry, looked up, the tested form may be a part): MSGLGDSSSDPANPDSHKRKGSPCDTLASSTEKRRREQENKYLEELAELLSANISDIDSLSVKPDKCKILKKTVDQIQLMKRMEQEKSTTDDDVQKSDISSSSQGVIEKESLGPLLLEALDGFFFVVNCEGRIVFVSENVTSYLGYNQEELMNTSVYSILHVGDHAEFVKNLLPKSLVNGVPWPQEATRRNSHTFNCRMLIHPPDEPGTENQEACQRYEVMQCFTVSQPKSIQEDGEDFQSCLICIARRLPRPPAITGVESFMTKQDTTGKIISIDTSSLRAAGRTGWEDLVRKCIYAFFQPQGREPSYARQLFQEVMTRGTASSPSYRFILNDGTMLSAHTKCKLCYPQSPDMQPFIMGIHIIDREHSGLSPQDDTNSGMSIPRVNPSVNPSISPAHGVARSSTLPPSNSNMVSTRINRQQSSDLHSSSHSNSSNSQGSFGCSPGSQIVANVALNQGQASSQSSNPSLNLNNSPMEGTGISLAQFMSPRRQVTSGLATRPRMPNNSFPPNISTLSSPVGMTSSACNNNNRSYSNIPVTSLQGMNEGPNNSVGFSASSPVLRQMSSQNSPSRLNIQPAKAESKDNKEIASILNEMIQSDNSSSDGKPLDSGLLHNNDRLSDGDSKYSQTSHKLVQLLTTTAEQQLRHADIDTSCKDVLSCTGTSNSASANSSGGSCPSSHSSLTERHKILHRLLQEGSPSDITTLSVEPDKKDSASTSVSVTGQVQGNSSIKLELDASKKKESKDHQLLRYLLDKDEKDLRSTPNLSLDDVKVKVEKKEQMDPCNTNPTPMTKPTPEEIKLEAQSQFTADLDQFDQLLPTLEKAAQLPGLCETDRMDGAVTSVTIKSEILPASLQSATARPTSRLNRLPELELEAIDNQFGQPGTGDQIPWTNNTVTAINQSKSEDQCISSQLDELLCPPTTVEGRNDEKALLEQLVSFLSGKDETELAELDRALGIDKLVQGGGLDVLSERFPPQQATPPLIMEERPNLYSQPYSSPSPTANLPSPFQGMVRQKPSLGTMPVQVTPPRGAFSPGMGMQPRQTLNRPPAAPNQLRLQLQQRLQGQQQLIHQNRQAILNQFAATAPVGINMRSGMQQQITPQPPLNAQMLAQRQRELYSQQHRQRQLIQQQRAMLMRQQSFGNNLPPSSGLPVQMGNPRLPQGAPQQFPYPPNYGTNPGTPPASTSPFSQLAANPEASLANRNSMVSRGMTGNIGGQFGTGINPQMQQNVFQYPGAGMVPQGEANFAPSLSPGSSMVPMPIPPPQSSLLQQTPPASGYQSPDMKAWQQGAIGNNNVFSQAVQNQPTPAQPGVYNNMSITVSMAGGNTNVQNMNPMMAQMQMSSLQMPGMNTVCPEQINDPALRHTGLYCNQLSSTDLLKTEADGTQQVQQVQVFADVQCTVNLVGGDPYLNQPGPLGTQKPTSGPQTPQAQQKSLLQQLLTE
Nuclear receptor subfamily 5 group A member 2 (Homo sapiens), sequence (O00482 whole entry, looked up): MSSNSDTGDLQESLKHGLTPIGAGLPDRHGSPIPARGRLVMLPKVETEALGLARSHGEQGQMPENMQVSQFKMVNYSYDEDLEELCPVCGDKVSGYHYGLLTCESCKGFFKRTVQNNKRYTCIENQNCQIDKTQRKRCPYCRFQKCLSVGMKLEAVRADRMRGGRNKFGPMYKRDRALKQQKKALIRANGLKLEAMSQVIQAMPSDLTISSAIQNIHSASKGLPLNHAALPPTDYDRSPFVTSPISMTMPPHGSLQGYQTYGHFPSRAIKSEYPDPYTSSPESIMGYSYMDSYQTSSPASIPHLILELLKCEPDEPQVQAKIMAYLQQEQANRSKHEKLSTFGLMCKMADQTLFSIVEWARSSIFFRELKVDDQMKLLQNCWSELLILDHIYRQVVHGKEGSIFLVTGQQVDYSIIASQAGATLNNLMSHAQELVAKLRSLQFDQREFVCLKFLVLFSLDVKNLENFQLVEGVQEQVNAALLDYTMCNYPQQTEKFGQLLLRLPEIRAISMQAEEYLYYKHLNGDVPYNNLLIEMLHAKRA
Nuclear receptor coactivator 3 (Homo sapiens), sequence (Q9Y6Q9 whole entry, looked up, the tested form may be a part): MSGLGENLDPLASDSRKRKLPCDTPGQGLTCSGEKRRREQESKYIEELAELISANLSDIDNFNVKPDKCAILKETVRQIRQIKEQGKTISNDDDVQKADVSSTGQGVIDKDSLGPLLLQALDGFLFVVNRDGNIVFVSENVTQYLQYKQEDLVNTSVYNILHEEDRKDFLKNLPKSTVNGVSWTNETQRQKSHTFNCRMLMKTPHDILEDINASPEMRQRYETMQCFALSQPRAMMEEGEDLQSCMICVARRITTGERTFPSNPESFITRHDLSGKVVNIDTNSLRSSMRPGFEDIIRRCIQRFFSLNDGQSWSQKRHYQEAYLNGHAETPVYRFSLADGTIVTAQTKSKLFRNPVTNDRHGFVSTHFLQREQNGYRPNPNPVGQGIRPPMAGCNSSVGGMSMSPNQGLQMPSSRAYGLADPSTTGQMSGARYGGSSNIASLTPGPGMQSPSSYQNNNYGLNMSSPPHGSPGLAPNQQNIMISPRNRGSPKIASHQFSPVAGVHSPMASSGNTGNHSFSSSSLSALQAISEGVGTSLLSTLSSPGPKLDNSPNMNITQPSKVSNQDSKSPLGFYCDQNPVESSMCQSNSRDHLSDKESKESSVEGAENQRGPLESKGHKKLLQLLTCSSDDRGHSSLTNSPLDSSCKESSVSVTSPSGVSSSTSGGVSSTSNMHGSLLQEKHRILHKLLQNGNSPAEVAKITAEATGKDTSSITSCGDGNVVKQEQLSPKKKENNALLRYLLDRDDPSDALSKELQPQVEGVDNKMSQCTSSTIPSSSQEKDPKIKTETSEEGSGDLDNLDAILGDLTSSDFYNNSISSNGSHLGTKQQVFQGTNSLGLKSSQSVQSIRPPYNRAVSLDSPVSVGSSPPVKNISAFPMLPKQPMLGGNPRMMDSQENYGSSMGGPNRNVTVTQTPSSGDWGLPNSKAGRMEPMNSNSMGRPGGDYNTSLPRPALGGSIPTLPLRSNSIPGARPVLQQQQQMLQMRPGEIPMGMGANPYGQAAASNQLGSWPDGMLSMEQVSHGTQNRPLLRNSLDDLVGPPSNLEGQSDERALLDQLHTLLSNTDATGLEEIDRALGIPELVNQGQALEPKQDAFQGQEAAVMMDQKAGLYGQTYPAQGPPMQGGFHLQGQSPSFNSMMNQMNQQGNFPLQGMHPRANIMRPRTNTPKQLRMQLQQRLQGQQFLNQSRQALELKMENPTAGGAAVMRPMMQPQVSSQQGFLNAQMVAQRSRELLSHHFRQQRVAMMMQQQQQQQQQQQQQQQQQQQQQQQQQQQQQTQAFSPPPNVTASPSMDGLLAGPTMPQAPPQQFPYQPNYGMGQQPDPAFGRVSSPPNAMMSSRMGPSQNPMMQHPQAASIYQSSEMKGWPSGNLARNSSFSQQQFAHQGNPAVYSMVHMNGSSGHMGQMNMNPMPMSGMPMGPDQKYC
Nuclear receptor coactivator 2 (Homo sapiens), sequence (Q15596 whole entry, looked up, the tested form may be a part): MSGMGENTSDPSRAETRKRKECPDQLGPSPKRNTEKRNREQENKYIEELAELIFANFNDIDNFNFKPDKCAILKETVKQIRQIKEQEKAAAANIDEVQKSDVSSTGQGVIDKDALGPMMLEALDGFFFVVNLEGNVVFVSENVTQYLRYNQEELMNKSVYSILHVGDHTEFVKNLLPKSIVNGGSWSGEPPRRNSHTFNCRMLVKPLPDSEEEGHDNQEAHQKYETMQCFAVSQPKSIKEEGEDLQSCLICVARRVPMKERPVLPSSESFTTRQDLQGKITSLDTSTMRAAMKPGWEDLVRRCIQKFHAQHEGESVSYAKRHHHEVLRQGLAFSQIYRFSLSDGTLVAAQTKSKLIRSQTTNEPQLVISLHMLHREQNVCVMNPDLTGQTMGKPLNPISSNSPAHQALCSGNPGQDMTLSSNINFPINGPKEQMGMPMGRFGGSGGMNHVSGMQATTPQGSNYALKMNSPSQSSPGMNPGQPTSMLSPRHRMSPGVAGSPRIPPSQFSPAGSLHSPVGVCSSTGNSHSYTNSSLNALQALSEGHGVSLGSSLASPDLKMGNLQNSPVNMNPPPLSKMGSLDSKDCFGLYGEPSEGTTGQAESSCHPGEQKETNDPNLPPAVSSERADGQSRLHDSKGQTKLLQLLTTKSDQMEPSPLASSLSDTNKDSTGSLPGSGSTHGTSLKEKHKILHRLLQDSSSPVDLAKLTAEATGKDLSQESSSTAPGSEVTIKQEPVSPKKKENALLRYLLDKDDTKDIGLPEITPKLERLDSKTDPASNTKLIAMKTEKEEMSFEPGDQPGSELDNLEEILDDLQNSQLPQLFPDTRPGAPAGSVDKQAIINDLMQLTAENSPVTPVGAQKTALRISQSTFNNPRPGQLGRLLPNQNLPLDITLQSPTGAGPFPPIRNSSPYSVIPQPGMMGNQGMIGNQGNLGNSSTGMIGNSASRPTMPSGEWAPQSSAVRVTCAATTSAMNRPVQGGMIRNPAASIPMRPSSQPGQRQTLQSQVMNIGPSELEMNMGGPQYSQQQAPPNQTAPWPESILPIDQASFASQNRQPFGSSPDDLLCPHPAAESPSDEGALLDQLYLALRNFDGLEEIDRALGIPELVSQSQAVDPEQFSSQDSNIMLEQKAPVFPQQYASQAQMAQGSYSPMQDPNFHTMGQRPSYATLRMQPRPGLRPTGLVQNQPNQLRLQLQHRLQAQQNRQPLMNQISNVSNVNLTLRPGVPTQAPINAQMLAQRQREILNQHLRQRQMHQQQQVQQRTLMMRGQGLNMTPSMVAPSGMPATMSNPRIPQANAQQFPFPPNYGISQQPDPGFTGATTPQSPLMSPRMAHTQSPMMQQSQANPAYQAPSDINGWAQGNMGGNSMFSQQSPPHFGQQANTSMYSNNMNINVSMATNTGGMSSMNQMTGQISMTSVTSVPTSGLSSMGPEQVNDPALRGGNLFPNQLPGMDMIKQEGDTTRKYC

O=C(CN1C(=O)c2ccccc2S1(=O)=O)c1ccc(Cl)cc1Cl
active: [1] 65.8% | [2] 71.5% | [4] 62.5% | [5] 67.9% | [6] 55.3% | [7] 73% | [8] 57.4% | [9] 81.2% | [10] 83.7%
inactive: [3] 8.08%

Cc1cc(C)c(C(=O)/C=C/c2cccc3ccccc23)c(=O)[nH]1
active: [1] 72.8% | [2] 56.7% | [3] 55.2% | [4] 63.5% | [5] 94% | [6] 110% | [7] 97.8% | [8] 94.3% | [9] 47.2% | [10] 65.3%

OCC1OC(n2ccc3c2ncn2ncnc32)C(O)C1O (stereo not given)
active: [1] 64.6% | [2] 44.2% | [3] 55.1% | [4] 38.2% | [5] 52.8% | [6] 49.2% | [8] 60.2%
inactive: [7] 38.8% | [9] 12.2% | [10] 46.4%

COc1ccc2cc3c(N)nn(C(=O)c4ccccc4Cl)c3nc2c1
inactive: [9] -12.1%
active: [1] 74.4% | [2] 64.5% | [3] 60.9% | [4] 62.6% | [5] 47.3% | [6] 75.6% | [7] 59.1% | [8] 81.6% | [10] 50%

Cc1cc(C(=O)COC(=O)c2ccccc2O)c(C)n1CC1CCCO1 (stereo not given)
active: [1] 88.8% | [2] 85.1% | [3] 81.2% | [4] 76.8% | [5] 73.5% | [6] 64.9% | [7] 76.7% | [8] 75.2% | [9] 86.7% | [10] 96.3%

Cc1c(/C(O)=C2/C(=O)C(=O)N(Cc3cccnc3)C2c2ccccn2)cnn1-c1ccccc1 (stereo not given)
inactive: [1] 38.2% | [2] 3.13% | [3] 20.1% | [4] -13.8% | [6] 23.4% | [7] 36.8% | [8] 7.05% | [9] 11.9%
active: [5] 42% | [10] 52.3%

CC1CCC(C(C)C)C(OC(=O)Cn2c(-c3ccc(F)cc3)[n+](C)c3ccccc32)C1 (stereo not given)
inactive: [3] 25.4% | [5] 23.7% | [9] 26.2% | [10] 34.6%
active: [1] 69.1% | [2] 45.8% | [4] 38.6% | [6] 108% | [7] 59.9% | [8] 93.7%

N#Cc1c(NC(=O)CSc2ncn[nH]2)sc2c1CCCCC2
active: [1] 51.8% | [2] 65.9% | [4] 59% | [5] 29.9% | [6] 62.8% | [7] 50.1% | [8] 60.7% | [9] 87.6% | [10] 88%
inactive: [3] 28.3%

O=C(COC(=O)c1ccc[nH]c1=O)Nc1ccc(N2CCCCC2)cc1
active: [1] 54.4% | [5] 42.1% | [6] 55% | [9] 45.1% | [10] 90.5%
inactive: [2] 20.8% | [3] 42.2% | [4] 5.72% | [7] 41% | [8] 6.65%

CNc1cccnc1C=NNC(N)=S
inactive: [4] 17.9% | [5] 25.3% | [8] 30.4% | [9] -4.08% | [10] 9.84%
active: [1] 71.3% | [2] 40.5% | [3] 58.5% | [6] 57.8% | [7] 52.1%

O=C(CN1C(=O)c2ccccc2S1(=O)=O)c1ccc2c(c1)OCCO2
active: [1] 87.8% | [2] 89.7% | [3] 64% | [4] 84.8% | [5] 85.1% | [6] 86.3% | [7] 84.5% | [8] 84.4% | [9] 91.4% | [10] 95.2%

CCN1/C(=C/c2sc(-c3ccccc3C)c[n+]2C)Sc2ccccc21
inactive: [10] 34.1%
active: [1] 76.8% | [2] 86% | [3] 61.9% | [4] 82.8% | [5] 74.7% | [6] 105% | [7] 94.7% | [8] 89.2% | [9] 44.1%

O=C(CSCC(=O)Nc1ccccc1)N/N=C/c1c(O)ccc2ccccc12
active: [1] 49.3% | [2] 30.7% | [4] 33.4% | [5] 86% | [6] 102% | [7] 91.5% | [8] 82.9%
inactive: [3] 45.4% | [9] -14.6% | [10] 21.6%

CCCN(CCC)C1=CC(=[N+]2CCCC2)CC(C)(C)C1
active: [2] 56.8% | [4] 55.3% | [5] 38.3% | [6] 106% | [7] 78.8% | [8] 86.6%
inactive: [1] 25.5% | [3] 36.1% | [9] 29% | [10] 18.8%
